Data as given in PubChem BioAssay (NCATS).
Several values for one entry are separate records, joined by “and”; a condition that tells them apart may be missing. Equal values may be shown once. Records with an inconclusive call do not appear. Activity calls are given as the source filed them. Calls follow the shape of the dose curve; as a rule, active = well fitted inhibition curve with a large enough effect; inconclusive = small, poorly fitted or top-dose-only effect; inactive = flat fitted curve, though single readings scatter.

Experiments:
[1] = test system: HaCat; assay: Cytotoxic Profiling of Annotated Libraries Using Quantitative High-Throughput Screening (AID 1296008); details: Five cell lines viability, CellTiter-Glo ATP luminescence, 48-72 h; max response: stronger effect = lower value; as to max response: % is scaled to controls: 0 for no effect and ±100 for the full control effect
In short: (§1)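 Cytotoxicity was measured as CellTiter-Glo ATP luminescence, read after 10 min at room temperature. Compound treatment of the cells lasted 48 or 72 hr at 37 degrees Celsius in a qHTS format.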

[2] = test system: KB-3-1; assay: as above; details: Five cell lines viability, CellTiter-Glo ATP luminescence, 48-72 h; max response: stronger effect = lower value
In short: as §1

[3] = test system: NIH3T3; assay: as above; details: Five cell lines viability, CellTiter-Glo ATP luminescence, 48-72 h; max response: stronger effect = lower value
In short: as §1

[4] = test system: MCC-26; assay: qHTS assay to identify novel small-molecules to repurpose for Merkel cell carcinoma treatment (AID 1296009); details: MCC and control cell lines, CellTiter-Glo viability, 72 h; series mostly up to 46 µM
In short: (§2)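 Cell viability, measured as CellTiter-Glo luminescence, was normalized between DMSO and no-cell wells. The cells had been exposed to 8- or 11-point compound dilutions for 72 hr at 37 degree celsius.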

[5] = test system: HACAT; assay: as above; details: MCC and control cell lines, CellTiter-Glo viability, 72 h; at 44.8 µM (top of the series) unless noted
In short: as §2

[6] = test system: MCC-13; assay: as above; details: MCC and control cell lines, CellTiter-Glo viability, 72 h; series mostly up to 46 µM
In short: as §2

[7] = test system: MKL-1; assay: as above; details: MCC and control cell lines, CellTiter-Glo viability, 72 h; series mostly up to 46 µM
In short: as §2

[8] = test system: MKL-2; assay: as above; details: MCC and control cell lines, CellTiter-Glo viability, 72 h; series mostly up to 46 µM
In short: as §2

[9] = test system: P94_40; assay: qHTS profiling for inhibitors of Plasmodium falciparum proliferation (AID 504749); details: P. falciparum in erythrocytes, SYBR Green DNA, 72 h; series mostly up to 28.7 µM
In short: (§3)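 SYBR Green fluorescence of parasite DNA, read after lysis and overnight dark incubation, measured growth over 72 h in erythrocyte culture at 0.3% parasitemia and 2.5% hematocrit. Data normalised to DMSO and 0.29 uM artemisinin, with plate-drift correction.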

[10] = test system: PAD; assay: as above; details: P. falciparum in erythrocytes, SYBR Green DNA, 72 h; series mostly up to 28.7 µM
In short: as §3

[11] = test system: PC15; assay: as above; details: P. falciparum in erythrocytes, SYBR Green DNA, 72 h; series mostly up to 28.7 µM
In short: as §3

[12] = test system: PC26; assay: as above; details: P. falciparum in erythrocytes, SYBR Green DNA, 72 h; series mostly up to 28.7 µM
In short: as §3

[13] = test system: PC49; assay: as above; details: P. falciparum in erythrocytes, SYBR Green DNA, 72 h; series mostly up to 28.7 µM
In short: as §3

[14] = test system: SC27B; assay: as above; details: P. falciparum in erythrocytes, SYBR Green DNA, 72 h; series mostly up to 28.7 µM
In short: as §3

[15] = test system: TAB109; assay: as above; details: P. falciparum in erythrocytes, SYBR Green DNA, 72 h; series mostly up to 28.7 µM
In short: as §3

[16] = test system: TAB113; assay: as above; details: P. falciparum in erythrocytes, SYBR Green DNA, 72 h; series mostly up to 28.7 µM
In short: as §3

[17] = test system: TAB165; assay: as above; details: P. falciparum in erythrocytes, SYBR Green DNA, 72 h; series mostly up to 28.7 µM
In short: as §3

[18] = test system: HEK293T; assay: qHTS assay to identify novel small-molecules to repurpose for Merkel cell carcinoma treatment (AID 1296009); details: MCC and control cell lines, CellTiter-Glo viability, 72 h; at 44.8 µM (top of the series) unless noted
In short: as §2
Also: nearly all actives have a fitted effect of over 60% in size.
Potency is read from the fitted curve at half-maximal effect.

N#C/C(=C1/SC[C@@H](c2ccc(Cl)cc2Cl)S1)n1ccnc1
inactive: max response [1] -0.746% | max response [2] -3.46% and -14.6% and -17.3% | max response [3] -5.57% | Potency [4]

CCCc1c2oc(C(=O)O)cc(=O)c2cc2c(=O)cc(C(=O)O)n(CC)c12
inactive: outcome [5] | Potency [6] | Potency [4] | Potency [7] | Potency [8]

Nc1ncnc2nc[nH]c12
inactive: Potency [9] | Potency [10] | Potency [11] | Potency [12] | Potency [13] | Potency [14] | Potency [15] | Potency [16] | Potency [17] | outcome [5] | Potency [6] | Potency [4] | Potency [7] | Potency [8]

CCCCCC(=O)O[C@]1(C(C)=O)CC[C@H]2[C@@H]3CCC4=CC(=O)CC[C@]4(C)[C@H]3CC[C@@]21C
inactive: Potency [4] | Potency [8]

CC(NCCC(c1ccccc1)c1ccccc1)c1ccccc1 (configuration not stated)
inactive: max response [2] -10.5%
active: Potency [9] 11.2 µM | Potency [10] 12.6 µM | Potency [11] 11.2 µM | Potency [12] 8.49 µM | Potency [13] 5.01 µM | Potency [14] 11.2 µM | Potency [15] 12.6 µM | Potency [17] 11.2 µM | Potency [8] 11.9 µM

O=C1NC2CCCCN2C12CCN(CCCN1c3ccccc3CCc3ccc(Cl)cc31)CC2 (configuration not stated)
active: Potency [8] 21.1 µM

CN1CCCN=C1/C=C/c1cccs1
inactive: outcome [5] | outcome [18] | Potency [6] | Potency [4] | Potency [7] | Potency [8]

CCCCC/C=C\C/C=C\CCCCCCCC(=O)NC(C)c1ccccc1 (configuration not stated)
inactive: max response [1] -11.3% | max response [2] -8.18% | max response [3] -26.3% | Potency [6] | Potency [7]

C[C@H]1C[C@H]2[C@@H]3CCC4=CC(=O)C=C[C@]4(C)[C@H]3C(=O)C[C@]2(C)[C@@]1(O)C(=O)CO
inactive: max response [1] -5.83% | outcome [3] | Potency [6] | Potency [4] | Potency [7] | Potency [8]

CCC1(c2cnc[nH]2)Cc2ccccc2C1
inactive: Potency [6] | Potency [4] | Potency [7] | Potency [8]

Nc1nc2ccccc2n1Cc1ccc(F)cc1
inactive: outcome [1] | outcome [3] | outcome [5] | Potency [6] | Potency [4] | Potency [7]

CN1CCC(N(Cc2cccs2)c2ccccc2)CC1
inactive: max response [1] -4.44% | max response [2] -11.3% | max response [3] -5.48% | Potency [6] | Potency [4] | Potency [7] | Potency [8]

O=C(CCC1CCN(Cc2ccccc2)CC1)c1ccc2c(c1)NCCCC2
inactive: max response [1] 2.9% | max response [2] -12.9% | Potency [6] | Potency [7]

COc1ccc(-n2nc(CCC(=O)N(C)O)cc2-c2ccc(Cl)cc2)cc1
inactive: outcome [1] | outcome [5] | Potency [4]
active: Potency [8] 21.1 µM

CN1CCC(Nc2ncc3ncnc(Nc4ccc(F)c(Cl)c4)c3n2)CC1
inactive: max response [2] -0.0832% | Potency [6] | Potency [4]
active: Potency [9] 8.91 µM | Potency [15] 11.2 µM | Potency [17] 11.2 µM | Potency [1] 0.237 µM | Potency [8] 15 µM

COc1cccc2c1[C@@H]1CN(CCCCn3c(=O)[nH]c4c(sc5ncc(-c6ccccc6)nc54)c3=O)C[C@@H]1CO2
inactive: max response [2] 2.96%

NCC(=O)O
inactive: max response [1] -52.5% | max response [2] -10.5% | max response [3] -6.02% | Potency [6] | Potency [7] | Potency [8]

CN=C(N)NC(=O)Nc1c(C)cccc1C
inactive: outcome [5] | Potency [6] | Potency [4] | Potency [7] | Potency [8]

O=C1OC2(c3ccccc31)c1cc(I)c(O)c(I)c1Oc1c2cc(I)c(O)c1I
inactive: outcome [1] | max response [3] -20.5% | outcome [5] | Potency [6] | Potency [4] | Potency [7]

CCC(C(=O)OCCN1CCOC(c2ccccc2)C1C)c1ccccc1 (configuration not stated)
inactive: outcome [1] | max response [3] -22.2% | outcome [5] | Potency [6] | Potency [4] | Potency [7] | Potency [8]

CCCC(=O)O[C@]1(C(=O)CC)CC[C@H]2[C@@H]3CCC4=CC(=O)CC[C@]4(C)[C@H]3[C@@H](O)C[C@@]21C
inactive: max response [1] -13.1% | max response [3] -5.79% | Potency [6] | Potency [4] | Potency [7] | Potency [8]

O=S(=O)(O)c1ccc2nc(-c3ccccc3)[nH]c2c1
inactive: Potency [9] | Potency [10] | Potency [11] | Potency [12] | Potency [13] | Potency [14] | Potency [15] | Potency [16] | Potency [17] | max response [1] -12.3% | Potency [6] | Potency [7] | Potency [8]

C[C@H](N)C(=O)N[C@@H](C)C(=O)NC1[C@H]2CN(c3nc4c(cc3F)c(=O)c(C(=O)O)cn4-c3ccc(F)cc3F)C[C@@H]12 (some centres not stated)
inactive: max response [1] 0.555% | Potency [6]
